Consider 4 compounds from PubChem BioAssay.

Structures are written as SMILES. Inconclusive results are not listed. Calls of active or inactive are those of the source.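 The calls were made as follows, unless noted: active = percent response above a set limit, the screen-wide mean plus 3 SD (cut at about 130% in these data); inactive = the rest.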

Assay [1] in a line: rapamycin-like changes in RPL19A-GFP expression – cell-based, S. cerevisiae, multiplex flow cytometry, primary screen (AID 1862; in the data active = percent of DMSO control GFP below about 86%;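 also: lower values mimic rapamycin by blocking the RPL19A rise seen in DMSO cells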). To be noted: S. cerevisiae RPL19A-GFP strain, flow cytometry fluorescence, 3 h; at 10 µM; stronger effect = lower value.
The nature of assay [2]: TOR pathway GLN3 branch reporter MEP2-GFP changes – S. cerevisiae, multiplex flow cytometry, primary screen (AID 1867;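 active = GFP response, as percent of the DMSO control, above the screen-wide mean plus 3 SD, about 139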;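 also: median GFP channel fluorescence of barcode-gated MEP2-GFP cells measured by flow cytometry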). The note with it: S. cerevisiae MEP2-GFP strain, 3 h, at 10 µM, stronger effect = higher value, 100% means same as DMSO wells. On the technique in general: A flow cytometer gives signals particle by particle.
The nature of assay [3]: TOR pathway RTG branch CIT2 reporter changes – S. cerevisiae, GFP fusion, multiplex flow cytometry, primary screen (AID 1870).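 Also: barcoded CIT2-GFP strain pooled with four other GFP strains with rapamycin as positive control; median GFP fluorescence per well over plate mean of DMSO wells so 100% = DMSO.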 The note with it: S. cerevisiae CIT2-GFP expression, 3 h, at 10 µM, stronger effect = higher value.
Assay [4] can be described thus: TOR pathway LAP4-GFP level changes – S. cerevisiae, multiplex flow cytometry, primary screen (AID 1873;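 active = GFP signal, as percent of the solvent control, above the screen mean plus 3 SD, about 149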). To be noted: S. cerevisiae LAP4-GFP expression, 3 h, at 10 µM, stronger effect = higher value.
Assay [5] in a line: yeast AGP1-GFP level changes, GLN3 branch – cell-based, multiplex flow cytometry, S. cerevisiae, primary screen (AID 1887;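 active = GFP signal above the screen-wide mean plus 3 SD, that is over about 124.5% of the solvent control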;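 also: AGP1-GFP fusion strain of S. cerevisiae within a five-strain barcoded multiplex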). To be noted: 3 h, at 10 µM, stronger effect = higher value.
A short description of assay [6]: reduced mouse 2C T cell binding to pMHC/ICAM-1 vesicles – MLPCN validation set, flow cytometry, LFA-1/ICAM-1 modulator project, pilot screen (AID 2523;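 active = response below a set limit, under 55% cells CD8-positive and vesicle-bound, and CD8 cells' 90th-percentile brightness under 279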;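 as to vesicle binding response: mean PE anti-B7-1 fluorescence of CD8+ cells relative to row control; 100% = QL9-loaded vesicles with DMSO vehicle in the same plate row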). To be noted: 2C mouse CD8+ T cells, at 7 µM, stronger effect = lower value; double positive events: measured here: CD8+/vesicle+ event percentage.
For assay [7], the target named is Integrin beta-1 (Homo sapiens) + Integrin alpha-4 (Homo sapiens) (UniProt P13612+P05556). As to the kind of experiment: alpha4beta1 integrin LIBS antibody binding reduction – U937 cells, HUTS-21 mAb, flow cytometry, validation set, VLA-4 allosteric modulator project, pilot screen (AID 2674;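 active = inhibition above 50%, about 3 SD of the validation set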;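 also: antibody binding induced by the VLA-4 ligand LDV present at three times its Kd; 0% = LDV ligand with antibody and no compound and 100% = antibody without LDV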). To be noted: HUTS-21 LIBS mAb binding, at 6.7 µM, stronger effect = higher value, binding induced by LDV ligand.

The nature of assay [8]: calorie-restriction mimetic ROS inhibitors, yeast – validation compound set, pilot screen (AID 2706;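 active = superoxide response below 65% of plate, a cut near 3 SD across the whole screen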;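 also: yeast exposed to compound for one week at 30 degrees C before staining; 100% = mean of all compound wells on the same plate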). The note with it: S. cerevisiae aging, superoxide DHE fluorescence; at 10 µM; stronger effect = lower value.
Assay [9] addresses Beta-adrenergic receptor kinase 1 (Homo sapiens) (UniProt P25098). As to the kind of experiment: GRK2 binders displacing RNA aptamer, biochemical, validation, human GRK2, bead flow cytometry (AID 488806;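 active = aptamer binding inhibition above 30%, about 3 SD of noise from non-fluorescent compounds; inactive = inhibition at or below 30%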). The note with it: bead-bound GRK2, FAM-aptamer displacement, at 10 µM, stronger effect = higher value.
The target in assay [10] is Beta-2 adrenergic receptor (Homo sapiens) (UniProt P07550). As to the kind of experiment: agonist-induced loss of surface beta2AR – cell-based, FAP fluorogen, flow cytometry, validation set, pilot screen (AID 504459;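 active = percent response above 42, roughly 3 SD of non-fluorescent test compounds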;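 also: agonist-driven loss of surface beta2AR via internalization measured by FAP dye flow cytometry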). To be noted: Am2.2-beta2AR cells, at 10 µM, stronger effect = higher value.
In assay [11] the target is AP-2 complex subunit beta (Homo sapiens) (UniProt P63010). Description: beta-arrestin/AP2 interaction blockers – biochemical, validation set, GST-AP2 beads, flow cytometry, pilot screen (AID 504541;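 active = inhibition above 54%, about 3 SD of non-fluorescent compounds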;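 also: AP2 carries R879A mutation and is captured from E. coli lysate; bead-bound FITC arrestin peptide fluorescence measuring arrestin peptide binding to AP2; 0% = DMSO wells and 100% = excess unlabeled arrestin peptide control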). The note with it: FITC arrestin peptide, at 10 µM, stronger effect = higher value, AP2 beta2 appendage fragment, R879A mutant.
A short description of assay [12]: cytosolic pH regulators acting via V-ATPase – S. cerevisiae, pHLuorin, HTS validation (AID 504600; in the data active = response above about 15%;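 also: plate controls were DMSO for no effect and reference compound for full effect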). The note with it: V-ATPase proton transport, at 10 µM, stronger effect = higher value.
For assay [13], the system named is anti-desmoglein-3 scFv antibody binding to human DSG3. Description: blockers of pathogenic pemphigus antibody–desmoglein-3 binding – biochemical, validation compound set, bead-based, flow cytometry, pilot screen (AID 588368;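 active = binding below the plate cutoff, the plate median minus 3 SD, with a reading above zero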;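 also: signal is the median channel fluorescence of bead-bound GFP antibody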). To be noted: Protein G beads, DSG3-Fc, scFv-GFP binding, at 10 µM, stronger effect = lower value.
Assay [14] is described as follows: Nile Red efflux blockade in pump-expressing yeast – validation compound set, multiplex, phenotypic, pilot screen (AID 588506;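 active = efflux inhibition above 0.42, the validation set average plus 4 SD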;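 also: Nile Red retained in cells so higher fluorescence means more efflux inhibition; 0 = negative control wells and 1 = enniatin B 25 µM full block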). The note with it: S. cerevisiae pump-expressing triplex, Nile Red efflux flow cytometry; at 10 µM; stronger effect = higher value; the pumps come from Candida albicans.
For assay [15], the target named is ATP-binding cassette sub-family B member 6 (Homo sapiens) (UniProt Q9NP58). Description: blockers of ABCB6-driven porphyrin uptake – K562-ABCB6 cells, flow cytometry, validation set, pilot screen (AID 588550;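 active = inhibition above the screen-wide mean plus 3 SD, about 51%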;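 also: 0% = DMSO wells and 100% = benzethonium chloride 70 µM positive control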). The note with it: K562-ABCB6 porphyrin accumulation, 1 h, at 10 µM, stronger effect = higher value.
Assay [16] is described as follows: AML differentiation inducers, ER-HoxA9 marrow cells – cell-based, GFP/MAC1 double positive, flow cytometry, validation set, primary screen (AID 588685;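 active = differentiation response of at least 50%, scaled between solvent and reference control, from cells with both markers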;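 also: compound exposure lasts four days before antibody staining and flow analysis; 0% = DMSO wells and 100% = 5 µM fulvestrant positive control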). The note with it: stronger effect = higher value, normalized: vehicle 0, fulvestrant 100.

Chain of Integrin beta-1 (Homo sapiens) + Integrin alpha-4 (Homo sapiens) (P05556 whole entry, looked up): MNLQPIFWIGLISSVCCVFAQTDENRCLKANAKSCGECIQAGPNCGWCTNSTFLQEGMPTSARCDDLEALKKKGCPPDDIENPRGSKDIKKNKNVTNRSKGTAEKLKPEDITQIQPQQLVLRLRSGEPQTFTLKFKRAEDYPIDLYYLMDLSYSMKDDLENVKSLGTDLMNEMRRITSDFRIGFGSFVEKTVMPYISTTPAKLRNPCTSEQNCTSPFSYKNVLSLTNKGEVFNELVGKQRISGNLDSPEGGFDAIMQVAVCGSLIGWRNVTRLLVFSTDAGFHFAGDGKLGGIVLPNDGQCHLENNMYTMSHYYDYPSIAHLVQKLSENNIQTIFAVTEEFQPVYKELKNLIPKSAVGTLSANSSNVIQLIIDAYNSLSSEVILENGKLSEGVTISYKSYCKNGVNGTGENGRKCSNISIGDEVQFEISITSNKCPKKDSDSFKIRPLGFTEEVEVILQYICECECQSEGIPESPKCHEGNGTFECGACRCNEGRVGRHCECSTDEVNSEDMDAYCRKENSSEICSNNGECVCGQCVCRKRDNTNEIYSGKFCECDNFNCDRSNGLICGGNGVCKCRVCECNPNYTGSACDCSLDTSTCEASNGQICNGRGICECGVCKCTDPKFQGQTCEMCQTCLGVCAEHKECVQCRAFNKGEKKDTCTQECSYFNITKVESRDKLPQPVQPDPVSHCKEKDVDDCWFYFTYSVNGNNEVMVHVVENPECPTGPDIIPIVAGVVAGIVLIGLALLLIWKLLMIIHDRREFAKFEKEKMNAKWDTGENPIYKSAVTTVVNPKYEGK
Chain of Integrin beta-1 (Homo sapiens) + Integrin alpha-4 (Homo sapiens) (P13612 whole entry, looked up): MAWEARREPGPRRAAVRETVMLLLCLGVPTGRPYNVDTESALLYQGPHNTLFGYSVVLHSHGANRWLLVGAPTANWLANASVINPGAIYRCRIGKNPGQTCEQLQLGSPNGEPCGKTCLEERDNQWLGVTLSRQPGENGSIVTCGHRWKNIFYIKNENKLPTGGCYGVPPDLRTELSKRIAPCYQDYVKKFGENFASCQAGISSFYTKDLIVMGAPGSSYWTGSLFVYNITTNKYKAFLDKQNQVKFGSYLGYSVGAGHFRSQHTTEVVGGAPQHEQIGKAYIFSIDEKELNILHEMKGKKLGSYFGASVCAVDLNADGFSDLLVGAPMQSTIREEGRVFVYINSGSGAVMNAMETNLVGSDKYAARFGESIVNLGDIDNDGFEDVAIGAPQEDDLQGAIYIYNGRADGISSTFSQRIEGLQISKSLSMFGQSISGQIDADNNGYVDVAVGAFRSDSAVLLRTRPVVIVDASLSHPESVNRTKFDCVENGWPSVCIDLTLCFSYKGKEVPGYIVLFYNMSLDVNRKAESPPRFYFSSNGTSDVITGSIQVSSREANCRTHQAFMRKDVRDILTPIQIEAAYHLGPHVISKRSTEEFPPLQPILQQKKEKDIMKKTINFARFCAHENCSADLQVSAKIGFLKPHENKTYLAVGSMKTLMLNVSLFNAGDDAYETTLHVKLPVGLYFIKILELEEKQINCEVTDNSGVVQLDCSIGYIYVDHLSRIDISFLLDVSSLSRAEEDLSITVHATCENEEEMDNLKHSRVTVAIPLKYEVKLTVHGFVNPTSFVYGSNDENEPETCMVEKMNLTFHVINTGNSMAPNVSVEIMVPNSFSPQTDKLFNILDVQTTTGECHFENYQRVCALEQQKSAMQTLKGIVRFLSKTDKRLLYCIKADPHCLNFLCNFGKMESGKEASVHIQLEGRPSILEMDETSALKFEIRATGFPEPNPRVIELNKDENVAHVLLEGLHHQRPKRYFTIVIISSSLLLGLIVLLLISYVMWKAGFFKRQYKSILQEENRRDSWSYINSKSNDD
Chain of Beta-adrenergic receptor kinase 1 (Homo sapiens) (P25098 whole entry, looked up): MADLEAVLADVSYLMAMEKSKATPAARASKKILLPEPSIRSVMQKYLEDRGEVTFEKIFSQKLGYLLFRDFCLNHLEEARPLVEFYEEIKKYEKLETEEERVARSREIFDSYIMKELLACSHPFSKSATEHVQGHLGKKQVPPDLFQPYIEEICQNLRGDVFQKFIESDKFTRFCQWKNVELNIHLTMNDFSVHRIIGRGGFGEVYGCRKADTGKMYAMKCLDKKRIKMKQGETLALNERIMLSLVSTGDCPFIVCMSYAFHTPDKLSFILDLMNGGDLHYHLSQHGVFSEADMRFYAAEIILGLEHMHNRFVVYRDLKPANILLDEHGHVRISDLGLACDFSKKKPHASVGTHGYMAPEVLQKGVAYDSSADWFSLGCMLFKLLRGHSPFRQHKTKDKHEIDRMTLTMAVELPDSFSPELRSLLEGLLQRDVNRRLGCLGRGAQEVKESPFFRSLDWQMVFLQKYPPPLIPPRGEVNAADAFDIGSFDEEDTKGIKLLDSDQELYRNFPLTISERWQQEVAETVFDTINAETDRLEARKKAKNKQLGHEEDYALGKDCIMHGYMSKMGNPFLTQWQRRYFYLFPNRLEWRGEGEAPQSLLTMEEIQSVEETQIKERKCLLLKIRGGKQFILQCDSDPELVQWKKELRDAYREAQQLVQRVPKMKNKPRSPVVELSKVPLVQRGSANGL
Chain of Beta-2 adrenergic receptor (Homo sapiens) (P07550 whole entry, looked up): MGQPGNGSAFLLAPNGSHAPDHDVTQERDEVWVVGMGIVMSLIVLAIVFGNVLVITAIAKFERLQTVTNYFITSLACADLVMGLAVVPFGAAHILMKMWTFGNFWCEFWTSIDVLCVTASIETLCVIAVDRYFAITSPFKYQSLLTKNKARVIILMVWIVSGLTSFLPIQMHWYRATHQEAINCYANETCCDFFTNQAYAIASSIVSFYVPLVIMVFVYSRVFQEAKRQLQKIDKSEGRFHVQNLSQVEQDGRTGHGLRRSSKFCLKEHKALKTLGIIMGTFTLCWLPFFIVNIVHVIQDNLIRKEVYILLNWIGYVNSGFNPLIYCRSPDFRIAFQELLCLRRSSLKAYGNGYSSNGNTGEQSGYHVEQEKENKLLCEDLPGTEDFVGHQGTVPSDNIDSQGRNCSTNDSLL
Chain of ATP-binding cassette sub-family B member 6 (Homo sapiens) (Q9NP58 whole entry, looked up): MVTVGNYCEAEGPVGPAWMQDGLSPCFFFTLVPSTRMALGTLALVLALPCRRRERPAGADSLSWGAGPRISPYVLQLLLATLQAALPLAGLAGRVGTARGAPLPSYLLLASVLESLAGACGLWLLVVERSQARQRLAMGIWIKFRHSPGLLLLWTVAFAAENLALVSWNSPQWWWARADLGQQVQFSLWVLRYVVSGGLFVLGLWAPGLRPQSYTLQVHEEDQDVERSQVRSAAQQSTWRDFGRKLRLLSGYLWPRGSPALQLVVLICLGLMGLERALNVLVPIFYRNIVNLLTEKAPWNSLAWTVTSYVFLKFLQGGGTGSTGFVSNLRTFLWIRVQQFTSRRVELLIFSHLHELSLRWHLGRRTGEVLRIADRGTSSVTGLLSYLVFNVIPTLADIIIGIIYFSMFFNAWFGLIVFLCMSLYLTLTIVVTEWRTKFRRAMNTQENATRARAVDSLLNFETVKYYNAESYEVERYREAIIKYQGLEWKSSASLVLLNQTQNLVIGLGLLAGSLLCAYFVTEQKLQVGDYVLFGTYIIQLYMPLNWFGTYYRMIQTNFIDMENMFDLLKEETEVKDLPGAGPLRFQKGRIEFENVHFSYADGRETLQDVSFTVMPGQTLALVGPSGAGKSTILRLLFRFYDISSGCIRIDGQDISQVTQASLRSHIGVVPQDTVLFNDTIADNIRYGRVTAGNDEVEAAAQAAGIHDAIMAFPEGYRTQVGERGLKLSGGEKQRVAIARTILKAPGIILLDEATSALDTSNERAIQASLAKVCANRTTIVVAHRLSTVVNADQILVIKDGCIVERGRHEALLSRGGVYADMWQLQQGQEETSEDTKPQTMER
Chain of AP-2 complex subunit beta (Homo sapiens) (P63010 whole entry, looked up, the tested form may be a part, one chain of several): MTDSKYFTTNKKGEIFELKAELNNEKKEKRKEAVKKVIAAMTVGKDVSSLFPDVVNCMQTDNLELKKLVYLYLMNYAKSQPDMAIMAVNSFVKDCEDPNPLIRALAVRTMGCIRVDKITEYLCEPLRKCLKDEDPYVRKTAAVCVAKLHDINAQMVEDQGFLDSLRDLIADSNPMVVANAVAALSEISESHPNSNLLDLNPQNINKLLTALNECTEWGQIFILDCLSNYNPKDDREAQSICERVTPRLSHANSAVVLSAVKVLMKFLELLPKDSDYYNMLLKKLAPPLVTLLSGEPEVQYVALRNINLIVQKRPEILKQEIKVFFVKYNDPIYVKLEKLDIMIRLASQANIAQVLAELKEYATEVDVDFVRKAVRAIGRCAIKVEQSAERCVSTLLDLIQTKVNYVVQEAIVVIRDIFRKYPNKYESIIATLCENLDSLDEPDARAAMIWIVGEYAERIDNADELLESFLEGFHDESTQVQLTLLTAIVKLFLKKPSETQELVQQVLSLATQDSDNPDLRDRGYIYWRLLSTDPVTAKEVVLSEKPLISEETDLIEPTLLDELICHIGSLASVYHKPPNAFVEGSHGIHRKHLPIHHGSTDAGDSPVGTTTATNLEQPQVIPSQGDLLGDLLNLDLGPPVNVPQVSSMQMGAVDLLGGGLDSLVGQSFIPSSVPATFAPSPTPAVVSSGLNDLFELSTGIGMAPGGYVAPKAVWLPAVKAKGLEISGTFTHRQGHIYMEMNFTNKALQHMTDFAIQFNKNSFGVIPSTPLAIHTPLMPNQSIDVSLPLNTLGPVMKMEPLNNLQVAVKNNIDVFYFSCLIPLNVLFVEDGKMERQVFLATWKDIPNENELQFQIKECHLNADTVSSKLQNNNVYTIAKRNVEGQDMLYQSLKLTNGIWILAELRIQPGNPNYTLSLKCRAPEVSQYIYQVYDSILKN

Broadly, the inhibition is the drop in the measured response relative to a control, in per cent. In the case of `Cn1c(Oc2ccc3c(c2)OCO3)nc2c1c(=O)n(Cc1ccccc1)c(=O)n2C`, the percent of DMSO control GFP in assay [1] is 98.7% (inactive). Moreover, the figures for the GFP response vs DMSO in assay [2] and in assay [4] were 102% (inactive) and 104% (inactive), respectively. In [3], the percent response of DMSO control is 94.4% (inactive). For the same compound, the GFP response, % of DMSO in [5] is 109% (inactive). The same compound had a double positive events in assay [6] of 60.5%. The vesicle binding response in assay [6] is 189% (inactive). For the same compound, the inhibition was -5.38% (inactive) in assay [7], 3.83% (inactive) in [11] and 5% (inactive) in assay [15]. Besides, the superoxide response (% of plate) in assay [8] is 116% (inactive). Further, the aptamer binding inhibition in assay [9] is 8% (inactive). Besides, the response in [10] is -26.9% (inactive); in assay [12], -0.9% (inactive). For the same compound, in [13], the binding (% of control) was 97.8% (inactive). The efflux inhibition (fraction of control) in assay [14] is 0.04 (inactive). Moreover, in assay [16], the differentiation response is -4.99% (inactive).
As to `O=C(OCC1CCCN2CCCCC12)c1ccc2c(c1)OCO2` (stereo not drawn), the percent of DMSO control GFP in assay [1] is 93.7% (inactive). Further, the values for the GFP response vs DMSO in assay [2] and in assay [4] were 112% (inactive) and 75.9% (inactive), respectively. In addition, the percent response of DMSO control in assay [3] is 104% (inactive). In [5], the GFP response, % of DMSO was 95.9% (inactive). The double positive events in [6] was determined as 63.4%. In assay [6], the vesicle binding response was 208% (inactive). The values for the inhibition in assay [7], in assay [11] and in assay [15] were 13.2% (inactive), -5.07% (inactive) and 15% (inactive), respectively. Also, the superoxide response (% of plate) in assay [8] was 99.6% (inactive). The aptamer binding inhibition in assay [9] is 5% (inactive). Moreover, the response in assay [10] is -1.89% (inactive); in assay [12], 12% (inactive). In assay [13], the binding (% of control) is 104% (inactive). Moreover, in assay [14], the efflux inhibition (fraction of control) is -0.38 (inactive). Further, in assay [16], the differentiation response was 0% (inactive).
With `CCc1cc(C(N)=S)ccn1`, the percent of DMSO control GFP in [1] was 99.5% (inactive). Further, the GFP response vs DMSO is 104% (inactive) in assay [2] and 99.1% (inactive) in assay [4]. For the same compound, the percent response of DMSO control in assay [3] was 104% (inactive). The GFP response, % of DMSO in [5] is 107% (inactive). In assay [6], this compound had a double positive events of 63.7%. Moreover, in assay [6], the vesicle binding response was 166% (inactive). The inhibition in assay [7] was 9.63% (inactive); in assay [11], 4.47% (inactive); in assay [15], 1% (inactive). In assay [8], the superoxide response (% of plate) is 97.7% (inactive). Moreover, the aptamer binding inhibition in [9] is 4% (inactive). The response was -4.68% (inactive) in assay [10] and -4.94% (inactive) in assay [12]. Moreover, in assay [13], the binding (% of control) is 101% (inactive). Moreover, the efflux inhibition (fraction of control) in assay [14] is 0.12 (inactive). The differentiation response in [16] was -8.96% (inactive).
Take `Cc1cccc2c1CC(C)(C)N/C2=C\C(N)=O`: the percent of DMSO control GFP in [1] was 98.7% (inactive). Moreover, the GFP response vs DMSO in assay [2] is 102% (inactive); in assay [4], 103% (inactive). Moreover, the percent response of DMSO control in assay [3] is 91.8% (inactive). In addition, in assay [5], the GFP response, % of DMSO was 104% (inactive). Also, the double positive events in assay [6] was 63.7%. In addition, the vesicle binding response in [6] was 148% (inactive). Moreover, the inhibition in assay [7] is -217% (inactive); in [11], 10.1% (inactive); in assay [15], -25% (inactive). Moreover, the superoxide response (% of plate) in [8] is 99% (inactive). Besides, the aptamer binding inhibition in assay [9] was 0% (inactive). Besides, the response is -10.2% (inactive) in [10] and -3.68% (inactive) in [12]. Further, the binding (% of control) in assay [13] is 113% (inactive). The efflux inhibition (fraction of control) in [14] is 0.04 (inactive). The differentiation response in assay [16] was -12.9% (inactive).
